This passage reports outcome results from PubChem BioAssay (EPA / NIEHS).

Activity calls are given as the source filed them. Rule for the calls: active = hit-call score of the fitted dose curve at least 0.9, where 1 is the maximum; inactive = score below 0.9.

Read-out in the assay: Collagen I, COL1A1 (gene 1277)
Description: BSK_hDFCGF_CollagenI: BioMAP Diversity Plus: hDFCGF Assay for Collagen I Biomarker Activity (AID 2284250). As to conditions: primary human foreskin fibroblasts. How it is done: BSK_hDFCGF is a cell-based, multiplexed-readout assay that uses foreskin fibroblast, a human skin primary cell, with measurements taken at 24 hours after chemical dosing in a 96-well plate.BSK_hDFCGF_CollagenI is an assay component measured in the BSK_hDFCGF assay. It measures Collagen I antibody related to regulation of gene protein expression using ELISA technology.Data from the assay component BSK_hDFCGF_CollagenI was analyzed at the endpoint, BSK_hDFCGF_CollagenI, in the positive analysis fitting direction relative to DMSO as the negative control and baseline of activity. Using a type of binding reporter, gain or loss-of-signal activity can be used to understand protein changes. To generalize the intended target to other relatable targets, this assay endpoint is annotated to the 'cell adhesion molecules' intended target family, where the subfamily is 'collagen'.
The levels of cell surface (or secreted, indicated by the prefix "s") biomarker endpoints were measured by ELISA. Overt cytotoxicity to cells in confluent adherent cultures (all systems other than the BT system) was assessed by measuring total protein levels using sulforhodamine B (SRB) staining in parallel cultures at the time of biomarker measurements, indicated as SRB endpoints. For proliferation assays for adherent cell types, individual cell types are cultured at sub-confluence and relative cell numbers quantified by SRB staining at time points optimized for each system (48 h: 3C and CASM3C systems; 72 h: BT and HDF3CGF systems; 96 h: SAg system). SRB was performed by staining cells with 0.1% SRB after fixation with 10% TCA and reading wells at 560 nm.Viability and proliferation of PBMC (T cells) was quantified by Alamar Blue reduction for the SAg and BT systems. For PBMC viability (referred to as PBMC Cytotoxicity within the assay endpoint names), cells were plated (75,000/well in a 96-well plate) and then chemical samples added for 1 h before addition of activators, SEB and TSST-1 (20 ng/mL final concentration each). Cells were incubated for 90 h. Then, Alamar Blue (20 uL/well) (Invitrogen, Cat DAL1100) was added for 6 h, and the plates were read with a fluorescence microplate reader at 546/580 nm (excitation/emission). For PBMC proliferation, cells were plated and activated as above but incubated for only 16 h prior to addition of Alamar Blue. Plates were read after 6 h.
Consider `OCC(O)CC(F)(F)C(F)(F)C(F)(F)C(F)(F)C(F)(F)C(F)(F)C(F)(F)C(F)(F)F` (stereo not given), for which the result was inactive. As for `NC(=O)C(F)(F)C(F)(F)C(F)(F)C(F)F`, the entry is “inactive”; as for `OCC(F)(F)C(F)(F)C(F)(F)CO`, “inactive”; as for `NC(=O)C(F)(F)C(F)(F)C(F)(F)F`, “inactive”. As for `NCC(F)(F)C(F)(F)C(F)(F)C(F)(F)C(F)(F)C(F)(F)F`, the entry is “inactive”; as for `COC(F)(C(F)F)C(F)(F)F` (stereo not given), “inactive”; as for `OCC(O)CC(F)(F)C(F)(F)C(F)(F)C(F)(F)F` (stereo not given), “inactive”. As for `CO[Si](C)(CCC(F)(F)C(F)(F)C(F)(F)C(F)(F)C(F)(F)C(F)(F)F)OC`, the outcome was inactive. For the compound `NC(O)(C(F)(F)F)C(F)(F)F`, the outcome was inactive. As to `O=C(O)C(F)(F)C(F)(F)C(F)(F)C(F)(F)C(F)(F)C(F)(F)C(F)F`, the result was inactive. As to `O=C(O)C(F)(F)C(F)(F)C(F)(F)C(=O)O`, the result was inactive. With `OCC(F)(F)C(F)(F)C(F)(F)C(F)(F)C(F)(F)C(F)(F)CO`, the outcome was inactive. On to `C=CC(=O)OCCC(F)(F)C(F)(F)C(F)(F)C(F)(F)F`, for which the outcome was inactive. On to `NC(=O)C(F)(F)C(F)(F)C(F)(F)C(F)(F)C(F)(F)C(F)(F)C(F)(F)F`, for which the result was inactive. For the compound `O=S(=O)(Cl)C(F)(F)C(F)(F)C(F)(F)C(F)(F)C(F)(F)C(F)(F)C(F)(F)C(F)(F)F`, the outcome was inactive.

Take `FC(F)(F)C(F)(F)C(F)(F)CC1CO1` (stereo not given): the result was inactive.

With `C[Si](Cl)(Cl)CCC(F)(F)C(F)(F)C(F)(F)C(F)(F)C(F)(F)C(F)(F)F`, the result was inactive. Regarding `O=C(Cl)C(F)(F)C(F)(F)C(F)(F)C(F)(F)C(F)(F)C(F)(F)C(F)(F)F`, the result was inactive. `FC(F)(F)C(F)(F)C(F)(F)C(F)(F)C(F)(F)C(F)(F)C(F)(F)CCI`: the result was inactive. In the case of `CNS(=O)(=O)C(F)(F)C(F)(F)C(F)(F)C(F)(F)C(F)(F)C(F)(F)C(F)(F)C(F)(F)F` it was “inactive”; in that of `O=C(O)C(F)(F)C(F)(F)C(F)(F)OC(F)(C(F)(F)F)C(F)(F)F`, “inactive”; in that of `O=C(O)C(F)(F)C(F)(F)C(F)(F)OC(F)(F)F`, “inactive”. For the compound `C=CC(=O)OCC(F)(F)C(F)(F)C(F)(F)COC(=O)C=C`, the outcome was inactive. As to `CCN(CCO)S(=O)(=O)C(F)(F)C(F)(F)C(F)(F)C(F)(F)C(F)(F)C(F)(F)C(F)(F)C(F)(F)F`, the result was inactive.

For the compound `NS(=O)(=O)C(F)(F)C(F)(F)C(F)(F)C(F)(F)C(F)(F)C(F)(F)F`, the outcome was inactive. Turning to `NC(=O)C(F)(F)C(F)(F)C(F)(F)C(F)(F)C(N)=O`, the result was inactive. As for `NCC(F)(F)C(F)(F)C(F)(F)C(F)(F)C(F)(F)C(F)(F)C(F)(F)C(F)(F)F`, the outcome was inactive. For `C=CC(=O)OCC(F)(F)C(F)(F)C(F)(F)C(F)(F)C(F)(F)C(F)(F)C(F)(F)C(F)F`, the outcome was inactive. For `O=C(O)CCC(F)(F)C(F)(F)C(F)(F)C(F)(F)C(F)(F)C(F)(F)C(F)(F)F`, the result was inactive.

For `OC(O)C(F)(F)C(F)(F)F`, the outcome was inactive. For `CCN=C1C=CC(=C(c2ccc(N(CC)CC)cc2)c2ccc(N(CC)CC)cc2)c2ccccc21`, the result was inactive. As for `FC(F)(F)C(F)(F)C(F)(F)C(F)(F)C(F)(F)C(F)(F)CC[Si](Cl)(Cl)Cl`, the result was inactive. `O=C(F)C1(F)C(F)(F)C(F)(F)C(F)(F)C(F)(F)C1(F)F`: the result was inactive.

As to `O=C(Cl)C(F)(F)C(F)(F)C(F)(F)C(F)(F)C(F)(F)C(F)(F)F`, the outcome was inactive. Take `OCC(F)(F)C(F)(F)C(F)(F)C(F)(F)C(F)(F)C(F)(F)C(F)(F)C(F)(F)CO`: the outcome was inactive. Consider `CCOC(=O)CC(=O)C(F)(F)C(F)(F)F`, for which the result was inactive. Turning to `CN(C(=O)C(F)(F)C(F)(F)C(F)(F)F)[Si](C)(C)C`, the result was inactive. As for `O=C(O)CCC(F)(F)C(F)(F)C(F)(F)F`, the entry is “inactive”; as for `O=C(O)C(F)(F)OC(F)(F)C(F)(F)OC(F)(F)C(F)(F)OC(F)(F)F`, “inactive”; as for `O=S(=O)(O)CCC(F)(F)C(F)(F)C(F)(F)C(F)(F)C(F)(F)C(F)(F)C(F)(F)C(F)(F)F`, “inactive”.
